For 39 molecules, growth results are on record in PubChem BioAssay (NCI).

Compounds without any hit were thinned out: in the full panel of roughly 83,000, 20% have a hit.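 Cell lines were cultured in 96-well plates, exposed to a single compound concentration, and assessed for percent growth 48 hours later.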 Calls of active or inactive are those of the source. Rule for the calls: active = growth percent below 10; inactive = the rest.

The test system of one assay is MDA-MB-435 melanoma. As to the kind of experiment: NCI-60 one-dose screen, 48 h (100 = growth as untreated, 0 = no growth, -100 = all killed). Conditions: 10 µM unless noted.
As to `O=C(NCCCNc1nccc(-n2ccc3cccnc32)n1)c1c(F)cccc1F`, the growth was 105% (inactive).
On to `COc1ccc(C(=O)c2cc(OC)c3c(c2)OCO3)cc1O`, for which the growth is -22.5% (active).
Regarding `Cc1cc(C(C)(C)C)ccc1S`, the growth is 111% (inactive).
As to `Cn1cnc2c(N3CCN(C(=O)OCc4ccc5c(Cl)cc(Cl)c(O)c5n4)CC3)nc(Cl)nc21`, the growth is 67.5% (inactive).
Regarding `Fc1ccccc1-c1nc(-c2nc3cc(Cl)c(Cl)cc3[nH]2)c2ccccn12`, the growth is 73.6% (inactive).
Still for that read-out and setting: for `C1=Cc2ccccc2N(c2nnc(-c3ccccc3)o2)c2ccccc21` the value was 87.9% (inactive); for `COc1cc(C2CC(c3ccc4c(c3)OCO4)=NN2C=O)cc(OC)c1OC` (stereo not drawn), -25.9% (active); for `COc1ccc(/C=C2/C(=O)NC(SCC(=O)N3CCN(c4cc5c(cc4F)c(=O)c(C(=O)O)cn5C4CC4)CC3)=NC2N)cc1OC` (stereo not drawn), 104% (inactive).
Consider `COc1cc(C2CC(c3ccc4c(c3)OCO4)=NN2C(C)=O)cc(OC)c1OC` (stereo not drawn), for which the growth was -49% (active).
Still for that read-out and setting: for `COc1cc(NCCCCCN)c2ncccc2c1` the value was 114% (inactive).
Still for that read-out and setting: for `C=C1CCC2C(C)(CO)C(O)CCC2(C)C1C/C=C1/C(=O)OCC1Oc1ccccc1C` (stereo not drawn) the value was 59.3% (inactive); for `CCCCCCCCCCCCCCCCNC(=O)OC(C)C`, 68.5% (inactive); for `O=C(/C=C/c1cc(-c2ccc3c(c2)OCO3)n[nH]1)c1ccc2c(c1)OCO2`, 99.7% (inactive).
`c1cc(C2=N[C@@H]3c4ccccc4C[C@@H]3O2)nc(C2=N[C@@H]3c4ccccc4C[C@@H]3O2)c1`: the growth is 104% (inactive).
Consider `COc1ccccc1CNCCCN1C(=O)c2ccc3c4c(ccc(c24)C1=O)C(=O)N(CCCNCCCCNCCCN)C3=O`, for which the growth is -13.4% (active).
On to `NC(=N\N=C/c1ccc(O)cc1)/C(N)=N\N=C/c1ccc(O)cc1`, for which the growth is 44.7% (inactive).
The same measure, in the same setting: for `COc1ccc(-c2c(N)n[nH]c2-c2cc(OC)c3c(c2)OCCO3)cc1` the value was -24.1% (active).
Still for that read-out and setting: for `C=C1CCC2C(C)(CO)C(O)CCC2(C)C1C/C=C1/C(=O)OCC1O/C=C/c1ccccc1` (stereo not drawn) the value was 75.8% (inactive); for `CC(C)(C)n1cc(-c2ccnc(NCCNS(=O)(=O)c3ccc(F)cc3)c2)c(-c2cccc(O)c2)n1`, 64.7% (inactive).
Still for that read-out and setting: the value for `COc1ccc2c(c1)OC1=C(C(=O)OC1)C2c1cc(OC)c2c(c1)OCO2` (stereo not drawn) was -22.5% (active); that for `CC(C)OC(=O)N1CCOCC1` was 117% (inactive).
Turning to `CC12CCC3C4(C)COC(c5ccccc5Cl)OC4CCC3(C)C1CC(C1=CCOC1=O)O2` (stereo not drawn), the growth is 54.2% (inactive).
On the same count and under the same terms, for `CCCOC(=O)n1cccc1` the value was 110% (inactive); for `O=S(=O)(NCCCNc1nccc(-n2ccc3cccnc32)n1)c1cccc(C(F)(F)F)c1`, 108% (inactive); for `Cc1ccc(S(=O)(=O)NCCNc2cc(-c3cn(C(C)(C)C)nc3-c3cccc(O)c3)ccn2)cc1`, 78.1% (inactive).
Same read-out and setting: the value for `Cc1ccc(S(=O)(=O)NCCCNc2cc(-c3cn(C(C)(C)C)nc3-c3cccc(O)c3)ccn2)cc1` was 63.1% (inactive).
On the same count and under the same terms, for `C=C1CCC2C(C)(CO)C(O)CCC2(C)C1CC(NCc1ccccc1)C1=CCOC1=O` (stereo not drawn) the value was 106% (inactive).
In the case of `COc1ccc2c(c1)NC1=C(C(=O)OC1)C2c1cc(OC)c2c(c1)OCO2` (stereo not drawn), the growth is -14.7% (active).
Still for that read-out and setting: the value for `COc1cc(Nc2ncccc2C(=O)NCc2cn(Cc3cccc(Oc4ccccc4)c3)nn2)cc(OC)c1` was -15.3% (active); that for `CC12CCC3C4(C)COC(c5ccco5)OC4CCC3(C)C1CC(C1=CCOC1=O)O2` (stereo not drawn) was 103% (inactive); that for `C=C1CCC2C3(C)COC(C)(C)OC3CCC2(C)C1C/C=C1/C(=O)OCC1Oc1ccccc1OC` (stereo not drawn) was 68.6% (inactive).
On the same count and under the same terms, for `O=C(/C=C/c1ccccc1)c1cccc(O)c1` the value was 57.1% (inactive); for `CC(C)(C)n1cc(-c2ccnc(NCCCNS(=O)(=O)c3ccc(F)cc3)c2)c(-c2cccc(O)c2)n1`, 58.6% (inactive).
For `COc1cc(C2C3=C(COC3=O)Nc3cc4c(cc32)OCO4)cc2c1OCO2` (stereo not drawn), the growth is -20.4% (active).
Turning to `O=C(NCCNc1nccc(-n2ccc3cccnc32)n1)c1ccc(C(F)(F)F)cc1`, the growth was 99.9% (inactive).
Turning to `COc1cc(C2C3=C(COC3=O)Nc3cc4c(cc32)CCC4)cc2c1OCO2` (stereo not drawn), the growth was -12.3% (active).
Take `COc1ccc(-c2ccc(C)n2-c2ccc(-c3nc4cc(Cl)ccc4s3)cc2)cc1`: the growth was 95.1% (inactive).
The same measure, in the same setting: the value for `O=C(NCc1cn(Cc2cccc(Oc3ccccc3)c2)nn1)c1cccnc1Nc1ccc(F)cc1` was -11.7% (active); that for `CC12CCCC(CC(=O)c3[nH]c4ccccc4c31)C2` (stereo not drawn) was -46.9% (active).

The next assay relates to SW-620 colon. The assay is described as above. Conditions: 10 µM unless noted.
For the molecule `O=C(NCCCNc1nccc(-n2ccc3cccnc32)n1)c1c(F)cccc1F`, the growth is 107% (inactive).
Still for that read-out and setting: the value for `COc1ccc(C(=O)c2cc(OC)c3c(c2)OCO3)cc1O` was 24.6% (inactive); that for `Cc1cc(C(C)(C)C)ccc1S` was 98.4% (inactive); that for `Cn1cnc2c(N3CCN(C(=O)OCc4ccc5c(Cl)cc(Cl)c(O)c5n4)CC3)nc(Cl)nc21` was 85.9% (inactive).
For `Fc1ccccc1-c1nc(-c2nc3cc(Cl)c(Cl)cc3[nH]2)c2ccccn12`, the growth is 80.2% (inactive).
Same read-out and setting: the value for `C1=Cc2ccccc2N(c2nnc(-c3ccccc3)o2)c2ccccc21` was 99.9% (inactive); that for `COc1cc(C2CC(c3ccc4c(c3)OCO4)=NN2C=O)cc(OC)c1OC` (stereo not drawn) was 27% (inactive).
The same measure, in the same setting: the value for `COc1ccc(/C=C2/C(=O)NC(SCC(=O)N3CCN(c4cc5c(cc4F)c(=O)c(C(=O)O)cn5C4CC4)CC3)=NC2N)cc1OC` (stereo not drawn) was 105% (inactive); that for `COc1cc(C2CC(c3ccc4c(c3)OCO4)=NN2C(C)=O)cc(OC)c1OC` (stereo not drawn) was 26.6% (inactive).
Same read-out and setting: the value for `COc1cc(NCCCCCN)c2ncccc2c1` was 99.4% (inactive); that for `C=C1CCC2C(C)(CO)C(O)CCC2(C)C1C/C=C1/C(=O)OCC1Oc1ccccc1C` (stereo not drawn) was 17.9% (inactive); that for `CCCCCCCCCCCCCCCCNC(=O)OC(C)C` was 18.9% (inactive).
On to `O=C(/C=C/c1cc(-c2ccc3c(c2)OCO3)n[nH]1)c1ccc2c(c1)OCO2`, for which the growth was 93.8% (inactive).
On the same count and under the same terms, the value for `c1cc(C2=N[C@@H]3c4ccccc4C[C@@H]3O2)nc(C2=N[C@@H]3c4ccccc4C[C@@H]3O2)c1` was 107% (inactive).
Still for that read-out and setting: the value for `COc1ccccc1CNCCCN1C(=O)c2ccc3c4c(ccc(c24)C1=O)C(=O)N(CCCNCCCCNCCCN)C3=O` was -36.5% (active); that for `NC(=N\N=C/c1ccc(O)cc1)/C(N)=N\N=C/c1ccc(O)cc1` was 40.8% (inactive).
Still for that read-out and setting: for `COc1ccc(-c2c(N)n[nH]c2-c2cc(OC)c3c(c2)OCCO3)cc1` the value was 48% (inactive).
Regarding `C=C1CCC2C(C)(CO)C(O)CCC2(C)C1C/C=C1/C(=O)OCC1O/C=C/c1ccccc1` (stereo not drawn), the growth is 5.82% (active).
The same measure, in the same setting: for `CC(C)(C)n1cc(-c2ccnc(NCCNS(=O)(=O)c3ccc(F)cc3)c2)c(-c2cccc(O)c2)n1` the value was 11% (inactive).
Still for that read-out and setting: for `COc1ccc2c(c1)OC1=C(C(=O)OC1)C2c1cc(OC)c2c(c1)OCO2` (stereo not drawn) the value was 18.7% (inactive); for `CC(C)OC(=O)N1CCOCC1`, 95.4% (inactive); for `CC12CCC3C4(C)COC(c5ccccc5Cl)OC4CCC3(C)C1CC(C1=CCOC1=O)O2` (stereo not drawn), 84.7% (inactive).
Same read-out and setting: for `CCCOC(=O)n1cccc1` the value was 102% (inactive).
Consider `O=S(=O)(NCCCNc1nccc(-n2ccc3cccnc32)n1)c1cccc(C(F)(F)F)c1`, for which the growth was 108% (inactive).
Same read-out and setting: for `Cc1ccc(S(=O)(=O)NCCNc2cc(-c3cn(C(C)(C)C)nc3-c3cccc(O)c3)ccn2)cc1` the value was 39.7% (inactive); for `Cc1ccc(S(=O)(=O)NCCCNc2cc(-c3cn(C(C)(C)C)nc3-c3cccc(O)c3)ccn2)cc1`, 19.1% (inactive).
The same measure, in the same setting: the value for `C=C1CCC2C(C)(CO)C(O)CCC2(C)C1CC(NCc1ccccc1)C1=CCOC1=O` (stereo not drawn) was 97.3% (inactive).
Turning to `COc1ccc2c(c1)NC1=C(C(=O)OC1)C2c1cc(OC)c2c(c1)OCO2` (stereo not drawn), the growth is 21.2% (inactive).
The same measure, in the same setting: for `COc1cc(Nc2ncccc2C(=O)NCc2cn(Cc3cccc(Oc4ccccc4)c3)nn2)cc(OC)c1` the value was 31.4% (inactive).
Still for that read-out and setting: the value for `CC12CCC3C4(C)COC(c5ccco5)OC4CCC3(C)C1CC(C1=CCOC1=O)O2` (stereo not drawn) was 107% (inactive).
Regarding `C=C1CCC2C3(C)COC(C)(C)OC3CCC2(C)C1C/C=C1/C(=O)OCC1Oc1ccccc1OC` (stereo not drawn), the growth is 21.4% (inactive).
The same measure, in the same setting: for `O=C(/C=C/c1ccccc1)c1cccc(O)c1` the value was 65.4% (inactive).
On the same count and under the same terms, the value for `CC(C)(C)n1cc(-c2ccnc(NCCCNS(=O)(=O)c3ccc(F)cc3)c2)c(-c2cccc(O)c2)n1` was 8.4% (active); that for `COc1cc(C2C3=C(COC3=O)Nc3cc4c(cc32)OCO4)cc2c1OCO2` (stereo not drawn) was 17.1% (inactive).
The same measure, in the same setting: the value for `O=C(NCCNc1nccc(-n2ccc3cccnc32)n1)c1ccc(C(F)(F)F)cc1` was 103% (inactive); that for `COc1cc(C2C3=C(COC3=O)Nc3cc4c(cc32)CCC4)cc2c1OCO2` (stereo not drawn) was 25.4% (inactive); that for `COc1ccc(-c2ccc(C)n2-c2ccc(-c3nc4cc(Cl)ccc4s3)cc2)cc1` was 103% (inactive).
Regarding `O=C(NCc1cn(Cc2cccc(Oc3ccccc3)c2)nn1)c1cccnc1Nc1ccc(F)cc1`, the growth is 44.7% (inactive).
Same read-out and setting: the value for `CC12CCCC(CC(=O)c3[nH]c4ccccc4c31)C2` (stereo not drawn) was 22.2% (inactive).
